According to PubChem BioAssay (NCATS):
Results filed as inconclusive are left out. Calls of active or inactive are those of the source. Unless noted, calls follow the shape of the dose curve; as a rule, active = well fitted curve in either direction with a large enough effect (not every such curve was filed as active); inconclusive = small, poorly fitted or top-dose-only effect, or another doubt; inactive = flat fitted curve, though single readings scatter.

Legend:
[1] = AP1 Signaling Pathway (AID 357);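 also: ME-180 reporter cells stimulated with EGF at its EC50 level; % is scaled to controls: 0 for no effect and ±100 for the full control effect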
How it was run: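 Beta-lactamase reporter under AP-1 response element, ME-180 background. Stimulus: EC50 EGF. Compound exposure 5 h, 37 °C. Detection: CCF4, 2.5 h RT, 460/530 nm. Values: AC50 from titration.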

[2] = biological target: Cytochrome P450 1A2 (Homo sapiens) (UniProt P05177); assay: p450-cyp1a2 (AID 410; calls by dose curve; also: potency is read from the fitted curve at half-maximal effect;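 as to activity change, negative = inhibition: -100% = full effect of reference inhibitor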)
How it was run: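 Inhibition was calculated relative to 57 uM furafylline (full inhibition). The reaction used human CYP1A2 at 20nM with Luciferin-ME at its Km, 100uM, driven by an NADPH-regenerating system for 60 min at room temperature.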

[3] = NFAT Signaling Pathway (AID 444); conditions: Jurkat NFAT-bla M1, carbachol, beta-lactamase ratio, 5 h; at 17.2 µM (top of the series) unless noted;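 also: carbachol stimulus at about its EC50 of 1 µM final; % is scaled to controls: 0 for no effect and ±100 for the full control effect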
How it was run: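 Jurkat cells with NFAT-driven β-lactamase reporter and co-expressed M1 receptor, stimulated with carbachol (final 1 uM, ~EC50), compound titration, 5 h at 37 °C. CCF4 loaded 1 h at RT; 460/530 nm ratio gave %activity and AC50.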

[4] = Stat Signaling Pathway (AID 446);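 also: ME-180 cervical cancer cells given 40 pM IL-6 alongside compound; SIE-controlled beta-lactamase reporter measured as 460/530 nm FRET emission ratio; % is scaled to controls: 0 for no effect and ±100 for the full control effect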
How it was run: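 ME-180 cells carrying a SIE-driven beta-lactamase reporter are stimulated with 40 pM IL-6 for 5 h at 37C in the presence of compound. The 460/530 nm FRET substrate ratio is read after 2.5 h at RT. Data are normalised to 300 pM IL-6 and to 125 nM JAK inhibitor controls.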

[5] = biological target: Glucocorticoid receptor (Homo sapiens) (UniProt P04150); assay: GR-EFC Redistribution (AID 451; calls by dose curve; also: potency is read from the fitted curve at half-maximal effect); conditions: CHO-K1 GR-EFC translocation, beta-gal luminescence, 2 h
How it was run: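 CHO-K1 cells expressing nuclear EA and GR-ED fragments of b-gal; compounds titrated up to 46 uM final, 2 h at 37 C. GR nuclear translocation read as complemented b-gal luminescence after 1 h RT detection.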

[6] = biological target: Mitogen-activated protein kinase 10 (Mus musculus) (UniProt Q61831); assay: JNK3 AlphaScreen Assay (AID 530);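 also: kinase came from lysate of stimulated human HepG2 cells; signal reports phosphorylation of biotinylated GST-cJun 1-79 at Ser73 with 10 µM ATP; % is scaled to controls: 0 for no effect and ±100 for the full control effect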
How it was run: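 qHTS format: compounds tested as titrations against IL-1beta/TNF-alpha-activated HepG2 lysate JNK3 with biotin-GST-cJun substrate and 10 uM ATP at room temperature. Loss of anti-phospho-cJun AlphaScreen signal indicates inhibition.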

[7] = biological target: 3',5'-cyclic-AMP phosphodiesterase 4B (Homo sapiens) (UniProt Q07343); assay: qHTS Assay for Inhibitors of PDE-IV (AID 607; active = well fitted activation curve with a large enough effect in the main read-out, with a control signal flat, not every such curve was filed as active; also: % of control where 0% means no effect)
How it was run: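 HEK293 ACTOne cells with CNG channel (1000/well), endogenous PDE4; membrane potential dye, compounds up to 22.9 uM final. Fluorescence Ex 535/Em 590; RO 20-1724 (100 uM final) as reference.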

[8] = qHTS Assay for Lipid Storage Modulators (AID 1519; calls by dose curve); conditions: Drosophila S3 cells, BODIPY lipid droplet/cell ratio, laser cytometry, cells loaded with oleic acid
How it was run: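 Cells seeded at 5,000 per well were treated with compounds over a concentration series and loaded with oleic acid (400 uM, as added). Lipid droplet fluorescence (488 nm excitation, 500-530 nm channel) was read by laser-scanning cytometry and normalized to 20 uM Triacsin C.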

[9] = biological target: ATP-dependent 6-phosphofructokinase (Trypanosoma brucei brucei) (UniProt O15648); assay: qHTS Assay to Find Inhibitors of T. brucei phosphofructokinase: hit validation (AID 492961; active = well fitted curve in the direction sought with a large enough effect; an effect the other way counts as inactive or inconclusive; also: % is scaled to controls: 0 for no effect and ±100 for the full control effect)
How it was run: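 Luminescence from ADP-Glo reports ADP generated as T. brucei PFK (1.25 nM) phosphorylates 0.5 mM fructose-6-phosphate using 0.1 mM ATP. Reactions ran 45 min at room temperature, pH 8.0.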

[10] = biological target: Ubiquitin carboxyl-terminal hydrolase 1 (Homo sapiens) (UniProt O94782); assay: Inhibitors of USP1/UAF1: Pilot qHTS (AID 504865; active = well fitted curve in the direction sought with a large enough effect; an effect the other way counts as inactive or inconclusive;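 also: rhodamine fluorescence freed from ubiquitin-rhodamine substrate followed over time; top concentration of the series differs between compounds; % is scaled to controls: 0 for no effect and ±100 for the full control effect; nearly all actives have a fitted effect of over 35% in size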)
How it was run: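 USP1/UAF1 complex (1nM) preincubated with compound 15 min at room temperature, then Ub-Rho substrate (150nM final) added. Fluorescence read kinetically at 480/540 nm, 6 reads every 60 seconds. Buffer: 50mM HEPES pH 7.8, 0.5mM EDTA, 0.1 mg/ml BSA, 1mM TCEP, 0.01% Tween-20.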

[11] = biological target: Luciferin 4-monooxygenase (Photinus pyralis) (UniProt P08659); assay: Biochemical firefly luciferase enzyme assay for NPC (AID 624030; active = well fitted curve in the direction sought with a large enough effect; an effect the other way counts as inactive or inconclusive;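 also: purified P. pyralis luciferase at 10 nM with luciferin and ATP substrate; 0% = DMSO and -100% = full luciferase inhibition by PTC124 control; nearly all actives have a fitted effect of over 70% in size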)
How it was run: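 Purified P. pyralis luciferase at 10 nM in 50 mM Tris Acetate (final), luminescence read within 5 minutes of enzyme addition to compounds. Activity normalised to PTC124 versus DMSO; concentration-response curves classed by r2, magnitude and activity.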

[12] = S16 Schwann cell PMP22 intronic element firefly luciferase assay (AID 624032; active = well fitted curve in the direction sought with a large enough effect; an effect the other way counts as inactive or inconclusive;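 also: plate controls were DMSO for no effect and PTC124 positive control mean for full effect; nearly all actives have a fitted effect of over 30% in size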)
How it was run: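 Rat S16 Schwann cells stably carrying firefly luciferase driven by a PMP22 intronic element, in 10% FBS, treated 24 h at 37 C. ONE-Glo luminescence normalized to PTC124 control and DMSO (0%); curves classed by r2, magnitude and activity.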

[13] = qHTS profiling for inhibitors of Plasmodium falciparum proliferation (AID 504749; active = well fitted curve in the direction sought with a large enough effect; an effect the other way counts as inactive or inconclusive;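 also: 0% = DMSO vehicle and full inhibition = artemisinin control; nearly all actives have a fitted effect of over 60% in size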); conditions: P. falciparum in erythrocytes, SYBR Green DNA, 72 h, at 12.8 µM (top of the series)
How it was run: (§1)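 Readout was DNA-dye fluorescence from lysed cultures, ex 485/em 535 nm. Parasitized red cells had grown 72 h with compound; data scaled between 0.29 uM artemisinin and DMSO wells and corrected using vehicle-only plates.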

CP191 = assay: as above; conditions: P. falciparum in erythrocytes, SYBR Green DNA, 72 h; series mostly up to 12.8 µM
How it was run: as §1

CP217 = assay: as above; conditions: P. falciparum in erythrocytes, SYBR Green DNA, 72 h; series mostly up to 12.8 µM
How it was run: as §1

CP250 = assay: as above; conditions: P. falciparum in erythrocytes, SYBR Green DNA, 72 h; series mostly up to 12.8 µM
How it was run: as §1

CP256 = assay: as above; conditions: P. falciparum in erythrocytes, SYBR Green DNA, 72 h; series mostly up to 12.8 µM
How it was run: as §1

FAB9 = assay: as above; conditions: P. falciparum in erythrocytes, SYBR Green DNA, 72 h; series mostly up to 12.8 µM
How it was run: as §1

JCK = assay: as above; conditions: P. falciparum in erythrocytes, SYBR Green DNA, 72 h; series mostly up to 12.8 µM
How it was run: as §1

[14] = biological target: Glucocorticoid receptor (Homo sapiens) (UniProt P04150); assay: GR-GFP Redistribution (AID 450;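 active = compounds whose dose series gives a full or clear partial fitted curve of increased nuclear translocation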; also: potency is read from the fitted curve at half-maximal effect); conditions: U2OS GR-GFP nuclear translocation, laser cytometry, 2 h
[15] = measured here: cell count channel max response
[16] = measured here: lipid channel max response

Sequence of Ubiquitin carboxyl-terminal hydrolase 1 (Homo sapiens) (O94782 whole entry, looked up): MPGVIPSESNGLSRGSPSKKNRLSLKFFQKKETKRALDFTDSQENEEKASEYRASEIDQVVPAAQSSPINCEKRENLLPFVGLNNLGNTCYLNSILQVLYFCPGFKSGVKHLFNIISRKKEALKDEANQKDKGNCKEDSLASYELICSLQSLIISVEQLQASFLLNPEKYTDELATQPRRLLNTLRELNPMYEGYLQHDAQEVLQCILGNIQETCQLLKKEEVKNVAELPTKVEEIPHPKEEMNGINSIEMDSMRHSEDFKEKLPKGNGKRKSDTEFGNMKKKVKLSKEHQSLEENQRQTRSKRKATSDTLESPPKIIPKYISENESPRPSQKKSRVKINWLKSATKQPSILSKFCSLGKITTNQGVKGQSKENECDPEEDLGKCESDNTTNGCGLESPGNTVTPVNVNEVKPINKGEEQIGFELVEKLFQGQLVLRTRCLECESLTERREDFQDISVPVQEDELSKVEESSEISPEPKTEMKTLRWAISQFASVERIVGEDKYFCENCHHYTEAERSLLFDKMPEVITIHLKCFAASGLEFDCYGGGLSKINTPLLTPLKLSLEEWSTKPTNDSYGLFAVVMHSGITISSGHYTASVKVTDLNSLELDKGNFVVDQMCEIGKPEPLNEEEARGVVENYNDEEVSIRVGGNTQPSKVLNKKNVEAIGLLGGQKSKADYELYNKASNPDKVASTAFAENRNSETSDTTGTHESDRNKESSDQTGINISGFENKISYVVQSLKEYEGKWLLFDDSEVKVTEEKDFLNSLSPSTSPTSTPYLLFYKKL
Sequence of Cytochrome P450 1A2 (Homo sapiens) (P05177 whole entry, looked up): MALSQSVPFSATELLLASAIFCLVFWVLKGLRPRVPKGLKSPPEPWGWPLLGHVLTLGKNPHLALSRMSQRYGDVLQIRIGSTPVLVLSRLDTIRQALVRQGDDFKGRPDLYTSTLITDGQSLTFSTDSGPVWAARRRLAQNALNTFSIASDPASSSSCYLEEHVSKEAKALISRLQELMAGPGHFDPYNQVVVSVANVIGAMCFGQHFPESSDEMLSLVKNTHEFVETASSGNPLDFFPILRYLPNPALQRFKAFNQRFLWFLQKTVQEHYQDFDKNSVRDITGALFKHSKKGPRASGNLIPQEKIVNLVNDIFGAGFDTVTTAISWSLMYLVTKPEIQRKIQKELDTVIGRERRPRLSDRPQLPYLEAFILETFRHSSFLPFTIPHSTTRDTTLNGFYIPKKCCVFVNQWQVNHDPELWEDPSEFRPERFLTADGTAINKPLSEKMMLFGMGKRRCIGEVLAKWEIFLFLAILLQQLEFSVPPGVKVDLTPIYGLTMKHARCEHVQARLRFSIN
Sequence of 3',5'-cyclic-AMP phosphodiesterase 4B (Homo sapiens) (Q07343 whole entry, looked up): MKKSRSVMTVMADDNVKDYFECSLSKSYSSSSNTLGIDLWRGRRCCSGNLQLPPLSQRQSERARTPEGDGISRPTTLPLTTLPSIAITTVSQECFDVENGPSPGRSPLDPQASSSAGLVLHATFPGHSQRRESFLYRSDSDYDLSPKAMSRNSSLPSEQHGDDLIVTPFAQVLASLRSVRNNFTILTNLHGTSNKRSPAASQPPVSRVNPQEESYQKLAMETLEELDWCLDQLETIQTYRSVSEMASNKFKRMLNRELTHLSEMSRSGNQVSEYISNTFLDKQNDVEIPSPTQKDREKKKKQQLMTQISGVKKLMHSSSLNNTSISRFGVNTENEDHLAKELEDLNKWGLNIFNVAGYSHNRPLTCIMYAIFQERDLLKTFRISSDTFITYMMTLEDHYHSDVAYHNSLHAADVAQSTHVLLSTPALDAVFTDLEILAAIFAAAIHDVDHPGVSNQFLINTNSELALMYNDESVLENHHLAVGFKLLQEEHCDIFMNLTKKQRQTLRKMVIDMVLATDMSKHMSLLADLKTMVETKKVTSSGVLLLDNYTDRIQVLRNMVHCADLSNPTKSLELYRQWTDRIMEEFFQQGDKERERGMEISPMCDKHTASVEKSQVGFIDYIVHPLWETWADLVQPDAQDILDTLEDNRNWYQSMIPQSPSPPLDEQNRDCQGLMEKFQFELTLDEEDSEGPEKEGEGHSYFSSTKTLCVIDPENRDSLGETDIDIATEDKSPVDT
Sequence of Glucocorticoid receptor (Homo sapiens) (P04150 whole entry, looked up, the tested form may be a part): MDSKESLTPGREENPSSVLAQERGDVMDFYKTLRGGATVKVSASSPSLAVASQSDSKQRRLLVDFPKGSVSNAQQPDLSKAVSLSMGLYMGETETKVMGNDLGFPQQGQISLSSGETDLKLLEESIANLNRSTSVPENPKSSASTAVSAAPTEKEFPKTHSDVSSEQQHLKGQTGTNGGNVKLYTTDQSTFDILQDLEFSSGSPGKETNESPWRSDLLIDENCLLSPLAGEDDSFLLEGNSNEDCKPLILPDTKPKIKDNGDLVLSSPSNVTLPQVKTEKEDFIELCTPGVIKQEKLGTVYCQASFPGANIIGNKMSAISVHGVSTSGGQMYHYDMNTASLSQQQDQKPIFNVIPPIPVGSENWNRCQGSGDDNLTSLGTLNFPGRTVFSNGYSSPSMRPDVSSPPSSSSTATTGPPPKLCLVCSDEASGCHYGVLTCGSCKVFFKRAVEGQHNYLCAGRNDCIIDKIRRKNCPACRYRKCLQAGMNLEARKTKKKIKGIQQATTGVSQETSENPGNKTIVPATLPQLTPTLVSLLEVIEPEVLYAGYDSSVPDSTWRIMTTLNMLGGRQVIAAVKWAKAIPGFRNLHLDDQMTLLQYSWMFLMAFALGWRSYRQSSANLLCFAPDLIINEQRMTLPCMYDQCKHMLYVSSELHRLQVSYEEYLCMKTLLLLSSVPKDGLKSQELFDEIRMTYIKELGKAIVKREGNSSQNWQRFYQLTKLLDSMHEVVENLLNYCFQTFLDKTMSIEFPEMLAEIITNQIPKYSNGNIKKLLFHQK
Sequence of Luciferin 4-monooxygenase (Photinus pyralis) (P08659 whole entry, looked up): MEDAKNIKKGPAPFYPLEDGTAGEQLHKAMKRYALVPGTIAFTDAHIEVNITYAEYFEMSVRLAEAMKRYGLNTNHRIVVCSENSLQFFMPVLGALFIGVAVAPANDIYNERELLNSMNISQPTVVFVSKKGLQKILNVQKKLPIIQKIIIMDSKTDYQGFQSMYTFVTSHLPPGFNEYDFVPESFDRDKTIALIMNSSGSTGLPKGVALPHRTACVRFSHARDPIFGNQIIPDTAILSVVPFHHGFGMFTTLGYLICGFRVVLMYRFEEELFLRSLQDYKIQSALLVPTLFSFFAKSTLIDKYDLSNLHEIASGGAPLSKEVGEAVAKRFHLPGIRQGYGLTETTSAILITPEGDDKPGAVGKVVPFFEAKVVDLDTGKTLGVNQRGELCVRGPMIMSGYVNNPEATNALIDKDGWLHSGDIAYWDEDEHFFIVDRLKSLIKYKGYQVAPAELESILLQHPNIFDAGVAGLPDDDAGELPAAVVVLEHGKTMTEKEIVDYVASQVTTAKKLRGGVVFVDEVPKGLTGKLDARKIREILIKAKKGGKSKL
Sequence of ATP-dependent 6-phosphofructokinase (Trypanosoma brucei brucei) (O15648 whole entry, looked up): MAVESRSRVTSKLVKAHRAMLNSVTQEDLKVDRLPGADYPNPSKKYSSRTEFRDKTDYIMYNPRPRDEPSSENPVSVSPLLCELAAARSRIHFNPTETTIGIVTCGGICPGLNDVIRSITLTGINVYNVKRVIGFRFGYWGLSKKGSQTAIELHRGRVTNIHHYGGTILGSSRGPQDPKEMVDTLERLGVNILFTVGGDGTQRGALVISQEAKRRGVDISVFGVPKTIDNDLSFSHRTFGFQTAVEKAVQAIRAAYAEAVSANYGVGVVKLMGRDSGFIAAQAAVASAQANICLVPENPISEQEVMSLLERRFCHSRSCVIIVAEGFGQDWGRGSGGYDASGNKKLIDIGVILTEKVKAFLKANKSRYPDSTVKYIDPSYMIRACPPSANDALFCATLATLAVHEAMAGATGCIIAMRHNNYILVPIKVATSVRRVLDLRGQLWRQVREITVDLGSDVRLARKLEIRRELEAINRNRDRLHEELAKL

CC1(C)O[C@@H]2C[C@H]3[C@H]4C[C@H](F)C5=CC(=O)CC[C@]5(C)[C@@H]4[C@H](O)C[C@]3(C)[C@]2(C(=O)CO)O1
inactive: outcome [1] | Potency [2] | activity change, negative = inhibition [3] -4.77% | outcome [4] | Potency [6] | outcome [7] | activity change, negative = inhibition ([8]; at 25.7 µM (top of the series)) -1.62% | outcome [9] | Potency [10] | Potency [11] | Potency [12] | activity, negative = inhibition ([13]; parasite line A) -10.9% | activity, negative = inhibition ([13]; parasite line B) -1.91% | Potency (CP191) | Potency (CP217) | Potency (CP250) | Potency (CP256) | Potency (FAB9) | Potency (JCK)
active: Potency [5] 0.0188 µM
-9.41%: max response [8, 16]
-9.46%: max response [8, 15]

CCC[C@H]1C[C@H](C(=O)N[C@H]([C@@H]2O[C@H](SC)[C@@H](O)[C@H](O)[C@@H]2O)[C@H](C)O)N(C)C1
inactive: outcome [1] | Potency [2] | activity change, negative = inhibition [3] -5.24% | outcome [4] | Potency [14] > 20.6 µM | Potency [5] > 20.6 µM | Potency [6] | outcome [7] | activity change, negative = inhibition ([8]; at 25.7 µM (top of the series)) 0.0766% | Potency [10]
-10.3%: max response [8, 15]
-10.9%: max response [8, 16]

C[C@@]12CC[C@@H]3c4ccc(O)cc4CC[C@H]3[C@H]1C[C@@H](O)[C@H]2O
-5.07%: max response [8, 15]
inactive: outcome [1] | Potency [2] | activity change, negative = inhibition [3] -13% | outcome [4] | Potency [14] > 20.6 µM | Potency [5] > 20.6 µM | Potency [6] | outcome [7] | activity change, negative = inhibition ([8]; at 25.7 µM (top of the series)) -1.89% | Potency [10]
-7.07%: max response [8, 16]

Cc1nccn1C[C@@H]1CCc2c(c3ccccc3n2C)C1=O
-10%: max response [8, 15]
inactive: outcome [1] | activity change, negative = inhibition [3] -26.8% | outcome [4] | Potency [14] > 20.6 µM | Potency [5] > 20.6 µM | Potency [6] | outcome [7] | activity change, negative = inhibition ([8]; at 25.7 µM (top of the series)) -8.25% | Potency [10] | Potency [11]
-16.3%: max response [8, 16]
active: Potency [2] 3.98 µM

N#Cc1cccc(-c2cncnc2-n2ccnc2)c1
inactive: outcome [1] | activity change, negative = inhibition [3] -7.66% [at 7.69 µM] | outcome [4] | Potency [5] > 46 µM | Potency [6] | outcome [7] | activity change, negative = inhibition ([8]; at 57.5 µM (top of the series)) 8.24% | Potency [10]
24.6%: max response [8, 16]
16.1%: max response [8, 15]
active: Potency [2] 15.8 µM

C[C@H](N)CCCC(C)(C)O
0.936%: max response [8, 16]
inactive: outcome [1] | Potency [2] | activity change, negative = inhibition [3] -3.85% | outcome [4] | Potency [14] > 20.6 µM | Potency [5] > 20.6 µM | Potency [6] | outcome [7] | activity change, negative = inhibition ([8]; at 25.7 µM (top of the series)) -0.344% | Potency [10]
0.317%: max response [8, 15]
